Hits are enriched below; roughly 3.5% of the tested compounds scored in any of these assays.
FBW7 act – human FBW7 E3 ligase activation, primary screen. Q969H0. AlphaScreen FBW7–phospho-cyclin E peptide binding, activator screen. normalized activity (activation), % at 26.1 µM. actives 0.13% (n = 650,000); in the data active means normalized activity above about 1.9%;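 further: purified mutant Fbw7 with reduced substrate affinity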
Target sequence (Q969H0 whole entry, looked up): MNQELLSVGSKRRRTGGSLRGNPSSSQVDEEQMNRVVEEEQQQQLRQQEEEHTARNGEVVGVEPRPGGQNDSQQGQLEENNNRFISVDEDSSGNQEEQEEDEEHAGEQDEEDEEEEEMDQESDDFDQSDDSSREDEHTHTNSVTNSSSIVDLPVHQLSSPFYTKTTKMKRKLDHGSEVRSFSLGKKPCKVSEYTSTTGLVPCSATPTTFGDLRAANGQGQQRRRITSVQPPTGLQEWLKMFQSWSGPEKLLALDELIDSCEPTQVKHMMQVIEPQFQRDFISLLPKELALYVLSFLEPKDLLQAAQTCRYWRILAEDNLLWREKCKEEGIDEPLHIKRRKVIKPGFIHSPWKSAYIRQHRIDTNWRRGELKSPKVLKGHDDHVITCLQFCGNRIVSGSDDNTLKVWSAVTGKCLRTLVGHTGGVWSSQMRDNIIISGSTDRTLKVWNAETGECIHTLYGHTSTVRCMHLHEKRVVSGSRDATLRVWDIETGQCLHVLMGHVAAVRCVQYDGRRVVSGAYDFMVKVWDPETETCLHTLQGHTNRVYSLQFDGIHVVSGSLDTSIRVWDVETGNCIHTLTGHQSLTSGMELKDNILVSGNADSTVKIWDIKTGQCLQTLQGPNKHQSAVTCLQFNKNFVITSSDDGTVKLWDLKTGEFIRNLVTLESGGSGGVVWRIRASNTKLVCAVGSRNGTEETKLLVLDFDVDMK
TEAD-YAP block – TEAD-YAP interaction inhibition; HEK-TIYL cells, TEAD-Gal4/YAP UAS-luciferase luminescence; inhibition, % at 9.12 µM; actives 1.4% (n = 640,000); in the data active means inhibition above about 32%;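 further: 0% = median of test compound wells and 100% = reference inhibitor wells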
GPR151 ag – human GPR151 activation. Q8TDV0. PathHunter beta-arrestin GPR151 cells, luminescence. activation, % at 11.2 µM. actives 1% (n = 650,000). AID 1508602; in the data active means activation above about 4.9%;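 further: 0% = median of compound wells and 100% = cells with positive control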
MITF primary – blocks human microphthalmia-associated transcription factor. inhibition, % at 2.6 µM. O75030. AID 1259374. actives 0.91% (n = 650,000). AlphaScreen MITF homodimerization, bead proximity signal; in the data active means inhibition above about 50%;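 further: 0% = vehicle wells with protein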
* marks the source's active call; other numbers are inactive results.

What do the screens show for `COc1ccc(-c2cc(Nc3cc(OC)c(OC)c(OC)c3)nc(N)n2)cc1`?
FBW7 act: 0; TEAD-YAP block: 41*; GPR151 ag: 2; MITF primary: -17

What do the screens show for `CNC(=O)c1ccccc1Nc1cc(Nc2ccc(C(=O)N(C)C)cc2OC)ncc1C(F)(F)F`?
FBW7 act: 0; TEAD-YAP block: 57*; GPR151 ag: -1; MITF primary: 3

How did COc1ccccc1NC1CC(=O)N(c2ccc(Br)cc2)C1=O (centres undefined) do in these assays?
FBW7 act: 0; TEAD-YAP block: 6; GPR151 ag: 0; MITF primary: -5

Results for CCNC(=S)N/N=C/c1ccc(C)s1 ?
FBW7 act: 0; TEAD-YAP block: -1; GPR151 ag: -2; MITF primary: 2

Results for CCc1ccc(/C=C2/C(=N)N3C(=NC2=O)SN=C3S(C)(=O)=O)cc1 ?
FBW7 act: 0; TEAD-YAP block: 2; GPR151 ag: 0; MITF primary: -1

How did COc1ccc(-n2ncc3c(Nc4cccc(OC)c4)ncnc32)cc1 do in these assays?
FBW7 act: 0; TEAD-YAP block: 46*; GPR151 ag: 1; MITF primary: 4

How did O=C(N/N=C\c1ccc(O)cc1O)C(=O)N/N=C/c1ccc(O)cc1O do in these assays?
FBW7 act: -1; TEAD-YAP block: 13; GPR151 ag: -1; MITF primary: 69*

Results for O=c1c(CN2CCN(c3ccccn3)CC2)coc2ccccc12 ?
FBW7 act: 0; TEAD-YAP block: 38*; GPR151 ag: -1; MITF primary: 40

How did O=C1CC(C23CC4CC(CC(C4)C2)C3)=NN1c1ccccc1 do in these assays?
FBW7 act: 0; TEAD-YAP block: 33*; GPR151 ag: 2; MITF primary: 15

Results for CN(c1ccccc1)S(=O)(=O)c1cccc(C(=O)OCC(=O)C(C)(C)C)c1 ?
FBW7 act: 0; TEAD-YAP block: 4; GPR151 ag: -1; MITF primary: -3

Results for O=C(Sc1ccccc1)c1cc2ccccc2oc1=O ?
FBW7 act: 0; TEAD-YAP block: -10; GPR151 ag: -1; MITF primary: 2

How did CCN1CCN(S(=O)(=O)c2cc(C(=O)Nc3ccc(Oc4ccccc4)cc3)ccc2F)CC1 do in these assays?
FBW7 act: 0; TEAD-YAP block: 66*; GPR151 ag: 0; MITF primary: 1

Results for O=C(NCC1Cc2cccc(-c3ccncc3)c2O1)[C@H]1C[C@@H]2C=C[C@H]1C2 (some centres undefined) ?
FBW7 act: 0; TEAD-YAP block: -6; GPR151 ag: 1; MITF primary: 6

Results for COc1cc(Nc2cc(N3CCc4ccccc4C3)nc(N)n2)cc(OC)c1OC ?
FBW7 act: 0; TEAD-YAP block: 37*; GPR151 ag: 3; MITF primary: 5

How did CCN1C(=O)CC(CC(=O)N(CC2CCC2)CC2CCCO2)(c2ccccc2C)C1=O (centres undefined) do in these assays?
FBW7 act: 0; TEAD-YAP block: -9; GPR151 ag: 0; MITF primary: 3

Results for O=C(Nc1cccc(O)c1)c1cc(-c2ccco2)nc2ccccc12 ?
FBW7 act: 0; TEAD-YAP block: 4; GPR151 ag: 0; MITF primary: 36

Results for NC(=O)C1CCN(C(=O)c2ccc(CSc3ccc(Cl)cc3)cc2)CC1 ?
FBW7 act: 0; TEAD-YAP block: 4; GPR151 ag: 0; MITF primary: 3

What do the screens show for `O=S(=O)(Nc1ncccn1)c1ccc(NC(=S)N2CCc3ccccc3C2)cc1`?
FBW7 act: 0; TEAD-YAP block: -1; GPR151 ag: 0; MITF primary: 4

What do the screens show for `O=C(N/N=C\c1ccc([N+](=O)[O-])o1)c1ccccc1-n1cccc1`?
FBW7 act: 0; TEAD-YAP block: 49*; GPR151 ag: 3; MITF primary: 12

What do the screens show for `O=C(CSc1n[nH]c(=O)n1Cc1ccccc1)Nc1ccc(Br)cc1F`?
FBW7 act: 0; TEAD-YAP block: 34*; GPR151 ag: 3; MITF primary: -1

Results for O=C(Nc1nc([N+](=O)[O-])cs1)c1ccc(Cl)cc1Cl ?
FBW7 act: 0; TEAD-YAP block: 88*; GPR151 ag: -9; MITF primary: 7

What do the screens show for `COc1cc(OC)cc(C(=O)c2c(N)sc3c2CCCC3)c1`?
FBW7 act: 0; TEAD-YAP block: 3; GPR151 ag: 0; MITF primary: -11

How did Clc1cccc(-c2cnc3ccc(NCCc4ccccn4)nn23)c1 do in these assays?
FBW7 act: 0; TEAD-YAP block: 48*; GPR151 ag: 1; MITF primary: -10

Results for CC(C)n1cc(-c2ccc3cnc(Nc4ccc(-n5cnc(N6CCOCC6)n5)cc4)nc3c2Cl)cn1 ?
FBW7 act: 0; TEAD-YAP block: 6; GPR151 ag: 2; MITF primary: 12

What do the screens show for `c1ccc(-c2ccnc(Nc3ccc(-n4ccnn4)cc3)n2)cc1`?
FBW7 act: 0; TEAD-YAP block: -24; GPR151 ag: -1; MITF primary: 13

What do the screens show for `O=C1C(C=Nc2ccc3c(c2)CCC3)=C(O)c2ccccc21`?
FBW7 act: 0; TEAD-YAP block: 49*; GPR151 ag: 0; MITF primary: 2

What do the screens show for `CN1CCN(CC(O)Cn2cc(/C=C/C(=O)c3cccs3)c3ccccc32)CC1` (centres undefined)?
FBW7 act: 0; TEAD-YAP block: 12; GPR151 ag: -3; MITF primary: 5

Results for Nc1nc2ccc(Oc3ccc4nc(N)sc4c3)cc2s1 ?
FBW7 act: 0; TEAD-YAP block: 33*; GPR151 ag: 1; MITF primary: 16

How did CC1CN(C(=O)c2c(NC(=O)c3ccccc3Cl)sc3c2CCC(C(C)(C)C)C3)CC(C)O1 (centres undefined) do in these assays?
FBW7 act: 0; TEAD-YAP block: 73*; GPR151 ag: 1; MITF primary: 1

What do the screens show for `COc1cc(Br)cc(/C=N/NC(=O)c2ccccc2Br)c1O`?
FBW7 act: 0; TEAD-YAP block: 3; GPR151 ag: 1; MITF primary: 38

How did O=C(Nc1ccc2c(c1)C(=O)NC2=O)c1cccc(Br)c1 do in these assays?
FBW7 act: 0; TEAD-YAP block: 4; GPR151 ag: 0; MITF primary: 16

What do the screens show for `CCNc1nc(Nc2ccc(NC(C)=O)cc2)c2cc(OC)c(OC)cc2n1`?
FBW7 act: 0; TEAD-YAP block: -2; GPR151 ag: -2; MITF primary: 13

What do the screens show for `Cn1cnnc1-c1ccc(Nc2ncc(F)c(-c3ccccc3)n2)cc1`?
FBW7 act: 0; TEAD-YAP block: 41*; GPR151 ag: 1; MITF primary: 16

Results for O=C(Nc1ccc(Cl)cn1)c1ccccc1[N+](=O)[O-] ?
FBW7 act: 0; TEAD-YAP block: 43*; GPR151 ag: 0; MITF primary: -8

What do the screens show for `COc1cccc(Nc2cc(N3CCCCC3)c3noc4c3c2C(=O)c2ccccc2-4)c1`?
FBW7 act: -1; TEAD-YAP block: 0; GPR151 ag: -2; MITF primary: 41

Results for CC(C)C12CN3CC(C(C)C)(CN(C1)C3c1ccccc1Cl)C2=O (centres undefined) ?
FBW7 act: 0; TEAD-YAP block: -6; GPR151 ag: 0; MITF primary: 4
